# Screens from PubChem BioAssay.
# A selection: hits, their analogues and other compounds. The true share with any hit is near 0.43%.
# GAA spleen mod – lysosomal alpha-glucosidase (human) modulation; human spleen homogenate, 4-MU-alpha-glucoside fluorescence; 0.006% of 240,000 active; AID 2112; P10253; Potency, µM (titrated, usually from 79.9 µM), for the others: at the top dose activity change, negative = inhibition, most hits filed as inhibitors;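 note: potency is the fitted concentration of half-maximal effect; 0% = enzyme with vehicle and -100% = no enzyme basal signal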
#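 Enzyme source: human spleen homogenate, 1 ug/well. Buffer 50 mM citric acid/K phosphate pH 5.0, 0.01% Tween-20. 4-MU-alpha-glucoside 1 mM; 37 C x 40 min; NaOH/glycine stop; fluorescence.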
# GLA spleen mod – inhibits or activates alpha-galactosidase in human spleen homogenate | P06280 | human spleen homogenate, 4MU-alpha-Gal fluorescence, 40 min | Potency, µM (series often up to 80 µM), for inactives: at the highest dose activity change, negative = inhibition, most hits filed as inhibitors | 0.008% of 240,000 active | AID 2107;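 note: potency is the fitted concentration of half-maximal effect; 0% = enzyme with vehicle and -100% = no enzyme basal signal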
#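 Human spleen homogenate (1 ug) as enzyme source, 4-methylumbelliferyl-alpha-D-galactopyranoside 1 mM final, citrate/phosphate pH 5.0 with 0.01% Tween-20. Compounds 40 min at 37C, NaOH/glycine stop; fluorescence Ex 365/Em 440, Hill-fit AC50.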
# N370S GC mod – inhibitors or activators of N370S glucocerebrosidase for Gaucher disease | P04062 | Potency, µM (doses to about 59.4 µM), without a hit: at the highest dose activity change, negative = inhibition, usual class: inhibitors | 0.092% of 330,000 active | N370S GC spleen homogenate, 4MU-glucoside fluorescence;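 note: potency is the fitted concentration of half-maximal effect; 0% = full enzyme activity and -100% = no enzyme basal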
# GLA inh pH 4.5 – blocks human alpha-galactosidase A at pH 4.5; P06280; purified enzyme, 4-MU-alpha-Gal fluorescence, pH 4.5; activity change, negative = inhibition, % at 105 µM; 230,000 tested, under 10 active; AID 1467;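 note: 0% = full activity with enzyme and -100% = basal without enzyme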
# Target sequence (P06280 whole entry, looked up): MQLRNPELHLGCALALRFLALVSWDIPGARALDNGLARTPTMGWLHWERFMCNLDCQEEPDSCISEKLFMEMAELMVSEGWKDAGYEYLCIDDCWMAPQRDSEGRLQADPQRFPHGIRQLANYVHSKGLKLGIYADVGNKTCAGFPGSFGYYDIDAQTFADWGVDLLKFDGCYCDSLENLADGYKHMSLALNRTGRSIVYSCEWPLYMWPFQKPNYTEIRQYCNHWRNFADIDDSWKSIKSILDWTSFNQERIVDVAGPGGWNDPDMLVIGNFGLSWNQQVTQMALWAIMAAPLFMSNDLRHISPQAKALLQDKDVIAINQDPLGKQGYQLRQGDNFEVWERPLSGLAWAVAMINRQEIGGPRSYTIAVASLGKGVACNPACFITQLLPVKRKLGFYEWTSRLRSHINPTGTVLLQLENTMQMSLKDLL
# GAA inhib – inhibitors of human lysosomal alpha-glucosidase; P10253; purified human GAA, 4-MU-alpha-glucoside fluorescence; Potency, µM (doses to about 76.9 µM), without a hit: top-dose activity change, negative = inhibition, most hits filed as inhibitors; 0.005% of 200,000 active; AID 1466;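 note: potency is the fitted concentration of half-maximal effect; plate controls were uninhibited enzyme wells for no effect and no-enzyme background for full effect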
#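 Fluorescence at Ex 365/Em 440 nm from 4-methylumbelliferone reported enzyme activity after 20 min at room temperature. Reactions used 4 nM enzyme and 400 uM substrate at pH 5.0; curves fitted with the Hill equation.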
# GAA glycogen – inhibitors or activators of human alpha-glucosidase glycogen cleavage; AID 2100; Potency, µM (doses to about 76.4 µM), for the others: at the highest dose activity change, negative = inhibition, hits mostly inhibitors; recombinant GAA, glycogen substrate, Amplex Red glucose oxidase fluorescence; 0.38% of 300,000 active; P10253;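 note: potency is the fitted concentration of half-maximal effect; 0% = full enzyme reaction and -100% = no-enzyme basal signal; the screen sought inhibitors and activators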
#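 Recombinant enzyme (4 nM final) with compounds titrated up to 77 uM and bovine liver glycogen (30 ug) in citrate pH 5.0, 0.01% Tween-20, 37 C 40 min. Released glucose detected by Amplex Red/glucose oxidase (Ex 573/Em 610); AC50 from Hill fits.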
# Starred values were filed as active, the others as inactive; ? = inconclusive; . = not tested or not shown; [ ] = remark or other dose. Calls come from the whole dose curve; as a rule, active = well fitted curve in the direction sought with a large enough effect; inconclusive = small, poorly fitted or top-dose-only effect, or another doubt; inactive = no such curve, though single readings can be large; an effect the other way counts as inactive or inconclusive.
SMILES,GAA spleen mod,GLA spleen mod,N370S GC mod,GLA inh pH 4.5,GAA inhib,GAA glycogen
COc1cc(/C=N/Nc2ccccc2)ccc1O,.,.,-8%,.,.,?
Cc1ccc(C(=S)N2CCN(Cc3ccccc3)CC2)cc1,-2%,-4%,13%,-8,-3%,-3%
Cc1cc(OCC(=O)NCC2(N3CCN(C)CC3)CCCCC2)cc(C)c1Cl,.,.,.,.,.,14%[76.3 µM]
COc1cc(-c2nc3ncccn3c2Nc2ccc(C)cc2C)ccc1O,.,.,.,.,.,10µM*
Nc1cnc(Nc2ccc(Br)cc2)nc1N,-3%,-5%,?,-11,-2%,7µM*
COc1ccc(Cl)cc1NC(=S)N(CCCN1CCOCC1)Cc1cn(C)c2ccccc12,4%,-1%,6.3µM*,-9,-8%,-20%
O=C1OCC(CO)(CO)N=C1NNc1ccccc1Cl,-8%,-2%,7%,2,-7%,28µM*
CCOc1ccc(CN(C(=O)c2nc(SC)ncc2Cl)C2CCS(=O)(=O)C2)cc1 (centres undefined),.,.,.,.,.,9%[76.3 µM]
FC(F)(F)c1ccc(-c2noc(-c3ccccc3)c2I)cc1,-3%,1%,9%,-6,.,.
CCn1c(COc2ccc(C)cc2)nnc1SCC(=O)NCc1ccco1,4%,0%,-6%,-3,-5%,3%
CCOC(=O)C1OC1C(=O)NC(CC(C)C)C(=O)NCCC(C)C (centres undefined),2%,-14%,-1%,.,.,.
O=C(N/N=C1/C[C@@H](O)[C@@H](O)[C@@H]2[C@@H]3C(=O)N(Cc4ccccc4)C(=O)[C@H]3CC[C@H]12)OCc1ccccc1,-7%[17.4 µM],-5%[17.5 µM],-20%[12.8 µM],.,.,.
COc1ccc(O)c(/C=N/c2sc(C)c(C)c2C#N)c1,-8%,-3%,4%,8,-8%,14µM*
COc1cc(Cl)ccc1NC(=S)N(CCCN1CCOCC1)Cc1cn(C)c2ccccc12,-11%,-2%,7.1µM*,-10,5%,-8%
COc1cccc(CN(C)c2nc(-c3cccs3)nc3ccccc23)c1,-3%,-9%,1.6µM*,-2,-12%,10%
CCc1ccccc1Nc1ccc(C(=O)O)cc1N,-13%,0%,6%,-3,-5%,3.1µM*
CC(=O)Cc1cc(O)c2ccccc2c1OC(=O)c1ccccc1,-8%,7%,-28%,-18,?,8.9µM*
COc1cc(-c2nc3ccccn3c2NCC2CCCO2)ccc1O (centres undefined),1%,8%,-11%,7,3%,28µM*
CCN1C(=O)[C@@H]2[C@H]3C(=CC[C@@H]2C1=O)C1(OCCCO1)[C@H]1O[C@@H]1[C@H]3O,6%[17.4 µM],4%[17.5 µM],3%[12.8 µM],.,.,.
COC(=O)c1cc(NC(=O)c2cc3c(-c4ccccc4F)nn(C)c3s2)cc(C(=O)OC)c1,.,.,.,.,.,2%[76.3 µM]
COc1ccccc1N1CCN(CC2CN3C(=O)N(C)c4ccccc4C3=N2)CC1 (centres undefined),-4%,1%,1%,.,.,.
COc1cccc(/C=N/Nc2ccc(S(=O)(=O)O)cc2)c1O,1%,-3%,-4%,6,5%,7.9µM*
Nc1cc(C(=O)O)ccc1Nc1ccccc1,3%,18%,13%,14,?,12µM*
Cc1ccc(CNC(=O)c2ccc(CN3CC(=O)N4CCCCC4C3=O)cc2)cc1 (centres undefined),.,.,.,.,.,13%[76.3 µM]
O=[N+]([O-])c1ccccc1/C=N\Nc1nccs1,.,.,-9%,.,.,.
CC(=O)/C=C(\C)Nc1ccccc1O,-12%,-3%,-21%,-1,.,25µM*
O=c1oc2ccc(Cl)cc2nc1/C=C(\O)c1ccco1,1%,5%,-14%,-8,.,7.1µM*
